From PubChem BioAssay (NCATS)
Inconclusive results are not listed. Calls of active or inactive are those of the source. Unless noted, calls follow the shape of the dose curve; as a rule, active = well fitted curve in the direction sought with a large enough effect; inconclusive = small, poorly fitted or top-dose-only effect, or another doubt; inactive = no such curve, though single readings can be large; an effect the other way counts as inactive or inconclusive.

Assays:
[1] = biological target: Cytochrome P450 1A2 (Homo sapiens) (UniProt P05177); assay: p450-cyp1a2 (AID 410; calls by dose curve;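 also: -100% = full effect of reference inhibitor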)
Cytochrome P450 1A2 (Homo sapiens), sequence (P05177 whole entry, looked up): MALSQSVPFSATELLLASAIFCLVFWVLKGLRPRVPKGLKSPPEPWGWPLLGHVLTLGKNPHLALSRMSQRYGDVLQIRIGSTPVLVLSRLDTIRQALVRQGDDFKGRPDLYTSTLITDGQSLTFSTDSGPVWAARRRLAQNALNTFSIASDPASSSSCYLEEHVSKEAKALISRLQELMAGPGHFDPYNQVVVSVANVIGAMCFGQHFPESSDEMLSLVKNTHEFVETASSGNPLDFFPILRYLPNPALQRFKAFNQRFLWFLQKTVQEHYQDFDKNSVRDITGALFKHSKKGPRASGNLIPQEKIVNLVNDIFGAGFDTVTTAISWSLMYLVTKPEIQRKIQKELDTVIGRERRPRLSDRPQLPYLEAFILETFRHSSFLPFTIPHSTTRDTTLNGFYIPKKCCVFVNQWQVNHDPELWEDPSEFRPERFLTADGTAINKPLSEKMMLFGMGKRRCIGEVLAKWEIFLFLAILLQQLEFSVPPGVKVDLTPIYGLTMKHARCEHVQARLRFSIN
Outline: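 Human CYP1A2 (20nM) demethylated Luciferin-ME at its Km (100uM) in 100mM KPO4. After 10 min compound preincubation, NADPH regeneration ran the reaction 60 min at room temperature. Luciferin was read by luminescence, normalized to 57 uM furafylline.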

[2] = qHTS Assay for Identification of Small Molecule Agonists for Hypoxia Response Element Signaling Pathway (AID 914; active = well fitted activation curve with a large enough effect in the signal ratio, with a control signal flat, not every such curve was filed as active; the % refers to the signal ratio; also: % of control where 0% means no effect); details: ME-180 (cervical carcinoma) HRE-bla reporter, beta-lactamase ratio, CoCl2, 17 h; activation: stronger effect = higher value
Outline: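 In Opti-MEM containing 0.5% dialyzed FBS and 10 mM HEPES, ME-180 HRE-bla cells received a compound titration and EC50 CoCl2. They were incubated 17 hours, then CCF4-loaded 2.5 hours at room temperature before ratio reading.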

7G8 = assay: qHTS profiling for inhibitors of Plasmodium falciparum proliferation (AID 504749);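 also: 0% = DMSO vehicle and full inhibition = artemisinin control; nearly all actives have a fitted effect of over 60% in size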; details: P. falciparum in erythrocytes, SYBR Green DNA, 72 h; series mostly up to 12.8 µM
Outline: (§1)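 P. falciparum-infected erythrocytes (0.3% parasitemia, 2.5% hematocrit final) were exposed to compounds for 72 h at 37 C in 5% CO2, then lysed with SYBR Green buffer overnight at room temperature; parasite DNA fluorescence was normalized to artemisinin and DMSO controls.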

CP194 = assay: as above; details: P. falciparum in erythrocytes, SYBR Green DNA, 72 h; series mostly up to 12.8 µM
Outline: as §1

CP203 = assay: as above; details: P. falciparum in erythrocytes, SYBR Green DNA, 72 h; series mostly up to 12.8 µM
Outline: as §1

CP215 = assay: as above; details: P. falciparum in erythrocytes, SYBR Green DNA, 72 h; series mostly up to 12.8 µM
Outline: as §1

CP265 = assay: as above; details: P. falciparum in erythrocytes, SYBR Green DNA, 72 h; series mostly up to 12.8 µM
Outline: as §1

CP268 = assay: as above; details: P. falciparum in erythrocytes, SYBR Green DNA, 72 h; series mostly up to 12.8 µM
Outline: as §1

CP335 = assay: as above; details: P. falciparum in erythrocytes, SYBR Green DNA, 72 h; series mostly up to 12.8 µM
Outline: as §1

DIV17 = assay: as above; details: P. falciparum in erythrocytes, SYBR Green DNA, 72 h; series mostly up to 12.8 µM
Outline: as §1

GB4 = assay: as above; details: P. falciparum in erythrocytes, SYBR Green DNA, 72 h; series mostly up to 12.8 µM
Outline: as §1

P94_40 = assay: as above; details: P. falciparum in erythrocytes, SYBR Green DNA, 72 h; series mostly up to 12.8 µM
Outline: as §1

PC26 = assay: as above; details: P. falciparum in erythrocytes, SYBR Green DNA, 72 h; series mostly up to 12.8 µM
Outline: as §1

[3] = S16 Schwann cell PMP22 intronic element firefly luciferase assay (AID 624032);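 also: plate controls were DMSO for no effect and PTC124 positive control mean for full effect; nearly all actives have a fitted effect of over 30% in size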
Outline: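 Rat S16 Schwann cells stably carrying a PMP22 intronic element-driven Fluc reporter were seeded overnight, then exposed to compounds for 24 h at 37 °C. Luminescence was normalized to PTC124 (positive control) and DMSO (0% activity).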

TAB109 = assay: qHTS profiling for inhibitors of Plasmodium falciparum proliferation (AID 504749);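 also: 0% = DMSO vehicle and full inhibition = artemisinin control; nearly all actives have a fitted effect of over 60% in size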; details: P. falciparum in erythrocytes, SYBR Green DNA, 72 h; series mostly up to 12.8 µM
Outline: as §1

DFO2036 = assay: as above; details: P. falciparum in erythrocytes, SYBR Green DNA, 72 h; series mostly up to 12.8 µM
Outline: as §1

[4] = biological target: Cytochrome P450 3A4 (Homo sapiens) (UniProt P08684); assay: qHTS Assay for Activators of Cytochrome P450 3A4 (AID 885); also: nearly all actives have a fitted effect of over 65% in size
Cytochrome P450 3A4 (Homo sapiens), sequence (P08684 whole entry, looked up): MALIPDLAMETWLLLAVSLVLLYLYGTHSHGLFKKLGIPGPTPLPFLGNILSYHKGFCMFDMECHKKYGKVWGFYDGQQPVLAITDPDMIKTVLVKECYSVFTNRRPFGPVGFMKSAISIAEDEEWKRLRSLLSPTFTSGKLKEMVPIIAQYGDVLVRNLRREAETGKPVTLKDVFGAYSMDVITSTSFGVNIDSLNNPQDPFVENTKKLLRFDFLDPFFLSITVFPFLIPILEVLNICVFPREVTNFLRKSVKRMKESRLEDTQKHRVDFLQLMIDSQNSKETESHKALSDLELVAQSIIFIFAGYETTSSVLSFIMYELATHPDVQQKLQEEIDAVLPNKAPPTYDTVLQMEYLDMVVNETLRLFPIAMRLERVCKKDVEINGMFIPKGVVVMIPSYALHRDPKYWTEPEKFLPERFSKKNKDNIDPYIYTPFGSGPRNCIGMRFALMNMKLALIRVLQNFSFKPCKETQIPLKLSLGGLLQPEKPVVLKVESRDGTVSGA
Outline: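 Human CYP3A4 (20 nM) with Luciferin-PPXE at 25 uM (its KM) in 200 mM KPO4; 10 min compound preincubation, then NADPH regeneration and 60 min reaction at RT. Luciferin read by luminescence; normalized to 57 uM ketoconazole full inhibition.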

O=C(O)[C@@H](O)[C@@H](O)[C@@H](O[C@H]1O[C@@H](CO)[C@@H](O)[C@@H](O)[C@@H]1O)[C@@H](O)CO
inactive: Potency [1]

Cc1ncc([N+](=O)[O-])n1C[C@H](O)CCl
inactive: activation [2] -4.65% | Potency (7G8) | Potency (CP194) | Potency (CP203) | Potency (CP215) | Potency (CP265) | Potency (CP268) | Potency (CP335) | Potency (DIV17) | Potency (GB4) | Potency (P94_40) | Potency (PC26)

CO[C@@H]1C[C@H](O[C@H]2[C@@H](C)[C@H](O[C@@H]3O[C@@H](C)C[C@@H](N(C)C)[C@@H]3OC(C)=O)[C@H](C)C[C@]3(CO3)C(=O)[C@H](C)[C@H](OC(C)=O)[C@H](C)[C@H](C)OC(=O)[C@@H]2C)O[C@H](C)[C@@H]1OC(C)=O
inactive: Potency [3] | Potency (7G8) | Potency (CP194) | Potency (CP203) | Potency (CP215) | Potency (CP265) | Potency (CP268) | Potency (DIV17) | Potency (P94_40) | Potency (PC26) | Potency (TAB109)

COc1ccccc1OC[C@H](O)CO
inactive: Potency [3] | Potency (7G8) | Potency (CP194) | Potency (CP203) | Potency (CP215) | Potency (CP265) | Potency (CP268) | Potency (CP335) | Potency (DFO2036) | Potency (DIV17) | Potency (GB4) | Potency (P94_40) | Potency (PC26) | Potency (TAB109)

COc1cc(C2Oc3cc(C4Oc5cc(O)cc(O)c5C(=O)C4O)ccc3OC2CO)ccc1O (stereo not given)
inactive: Potency [4]

CC(=O)OCC(=O)[C@@]12OC(C)(C)O[C@@H]1C[C@H]1[C@H]3C[C@H](F)C4=CC(=O)C=C[C@@]4(C)[C@]3(F)[C@H](O)C[C@@]12C
inactive: Potency [3] | Potency (CP194) | Potency (CP203) | Potency (CP215) | Potency (CP265) | Potency (CP268) | Potency (CP335) | Potency (DFO2036) | Potency (DIV17) | Potency (GB4) | Potency (P94_40) | Potency (PC26) | Potency (TAB109)

NC[C@@H]1O[C@@H](O[C@H]2[C@H](O)[C@H](O[C@@H]3O[C@H](CO)[C@@H](O)[C@H](N)[C@@H]3O)[C@@H](N)C[C@H]2N)[C@H](N)C[C@@H]1O
inactive: Potency [3] | Potency (7G8) | Potency (CP194) | Potency (CP203) | Potency (CP215) | Potency (CP265) | Potency (CP268) | Potency (CP335) | Potency (DFO2036) | Potency (DIV17) | Potency (GB4) | Potency (P94_40) | Potency (PC26) | Potency (TAB109)

CCCCC[C@H](O)/C=C\[C@@H]1[C@H](O)CC(=O)[C@@H]1CCCCCCC(=O)O
inactive: Potency [3] | Potency (CP203) | Potency (CP215) | Potency (CP265) | Potency (CP335) | Potency (DFO2036) | Potency (P94_40) | Potency (PC26) | Potency (TAB109)
